Records with an inconclusive call do not appear. A call without a number means that no potency is given here. Unmarked numbers belong to inactive results. Calls of active or inactive are those of the source. Calls follow the shape of the dose curve; as a rule, active = well fitted inhibition curve with a large enough effect; inconclusive = small, poorly fitted or top-dose-only effect; inactive = no such curve, though single readings can be large or run the other way.
Assay: Confirmatory qHTS for small molecule stabilizers of the endoplasmic reticulum resident proteome: Secreted ER Calcium Modulated Protein (SERCaMP) assay (AID 1508628); also: nearly all actives have a fitted effect of over 40% in size; also: potency is read from the fitted curve at half-maximal effect
Conditions: SERCaMP secreted luciferase ER calcium/proteostasis reporter; series mostly up to 76.3 µM
In short: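 We seeded SH-SY5Y-GLuc-SERCaMP cells, added compounds (three concentrations in the primary run, eleven up to 76.6 uM in confirmation), incubated 16 h, depleted ER calcium with thapsigargin, and read luciferase 4 h later.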

Structure (SMILES) | Potency
Cc1cc(C)c(N(Cc2ccccc2)S(=O)(=O)c2ccc(OCCNC(=O)c3cc4ccccc4o3)cc2)c(C(=O)NO)c1 | inactive
N=C(CC(O)COc1ccccc1-c1ccccc1)N1CCCCC1 (stereo not drawn) | inactive
CCN(CC)CCCCN1c2ccccc2Oc2ccc(Cl)cc21 | inactive
COc1cccc(CCc2ccccc2OCC[C@@H]2C[C@@H](O)CN2C)c1 | inactive
O=S(=O)(c1cccc2cnccc12)N1CCNCC1 | inactive
N[C@@H](Cc1cc(CP(=O)(O)O)cc(-c2ccccc2Cl)c1)C(=O)O | inactive
CN(C)C/C=C(\c1ccc(Br)cc1)c1cccnc1 | 44.7 µM (active)
CCOC(=O)c1c(C)[nH]c2ccc3c(c12)CN1CCc2cc(OC)ccc2[C@@H]1O3 | inactive

Assay: Primary qHTS for small molecule stabilizers of the endoplasmic reticulum resident proteome: Secreted ER Calcium Modulated Protein (SERCaMP) assay (AID 1508630)
Conditions: SH-SY5Y GLuc-SERCaMP (Gaussia luciferase released on ER calcium loss) secretion, thapsigargin, luminescence; series mostly up to 38.4 µM
In short: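 GLuc-SERCaMP-expressing SH-SY5Y cells, pretreated 16 h with compound, are challenged with thapsigargin to empty ER calcium stores; after 4 h, coelenterazine is added directly to the medium and luminescence is imaged.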

Structure (SMILES) | Potency | activity change, negative = inhibition
NC1=NC2C(N=C(Br)N2[C@@H]2O[C@H]3COP(=O)(O)O[C@@H]3[C@@H]2O)C(=O)N1 (stereo partly drawn) | inactive | 
CCCCC/C=C\C/C=C\CCCCCCCC(=O)NCC(=O)O |  | -10.8% [at 3.88 µM]
Nc1ccccc1C(=O)C[C@H](N)C(=O)O | inactive | 
CCCCC[C@H](O)CC[C@H]1[C@H](O)CC(=O)[C@@H]1CCCCCCC(=O)O |  | -15% [at 3.88 µM]
CC[C@@H](C)[C@@H](CO[C@@H](Cc1ccccc1)C(=O)N[C@@H](CCS(C)(=O)=O)C(=O)OC(C)C)NC[C@@H](N)CS | inactive | 
[C-]#[N+]c1cc(-c2ccncc2)c(C)[nH]c1=O | inactive | 
CC(C)n1nnc2cc(C(=O)O)ccc21 | inactive | 
CO[C@H]1C[C@@H]2CC[C@@H](C)[C@@](O)(O2)C(=O)C(=O)N2CCCC[C@H]2C(=O)OC([C@H](C)C[C@@H]2CC[C@@H](O)[C@H](OC)C2)CC(=O)[C@H](C)/C=C(\C)[C@@H](O)[C@@H](OC)C(=O)[C@H](C)C[C@H](C)/C=C/C=C/C=C/1C (stereo partly drawn) | inactive | 
CCCCC[C@H](O)/C=C/[C@@H]1[C@@H](CC(=O)CCCCC(=O)O)[C@@H](O)C[C@H]1O |  | 35.8% [at 3.88 µM]
CCCCC/C=C\C\C=C/C=C/C=C/[C@@H](SC[C@H](NC(=O)CC[C@H](N)C(=O)O)C(=O)NCC(=O)O)[C@@H](O)CCCC(=O)O |  | -14.5% [at 0.478 µM]
CCC(N)(C(=O)O)c1ccc(C(=O)O)cc1 (stereo not drawn) | inactive | 
NC(=O)N/N=C/c1ccc(Oc2ccc(F)cc2)cc1 | inactive | 
c1ccc(Oc2nc(NC3CCCCC3)c3[nH]cnc3n2)cc1 | inactive | 
CCCCc1nc2ccn(CC(=O)N(C)C)c(=O)c2n1Cc1ccc(-c2ccccc2-c2nn[nH]n2)cc1 | inactive | 
C=C1CC2COC(=O)C2(Cc2ccc3ccccc3c2)C1 (stereo not drawn) | inactive | 
N[C@H](C(=O)O)C1C(C(=O)O)C1C(=O)O (stereo partly drawn) | inactive | 
CCCCC/C=C\C=C\[C@H](O)CCCCCCCC(=O)O |  | 2.02% [at 0.478 µM]
Nc1ncnc2c1ncn2[C@@H]1O[C@H](C(=O)NC2CC2)[C@@H](O)[C@H]1O | inactive | 
COC1C(O)C(CO)OC1n1cnc2c(NC3CCCCC3)ncnc21 (stereo not drawn) | inactive | 
N[C@@]1(C(=O)O)CO[C@H]2[C@H](C(=O)O)[C@H]21 | inactive | 
CCCCCCCCCCCCC(O)C(=O)O (stereo not drawn) |  | 56.7% [at 3.88 µM]
NCCCCCc1cnc[nH]1 | inactive | 
CC1=C(/C=C/C(C)=C/C=C/C(C)=C\CO)C(C)(C)CCC1 | inactive | 
CCCCCCCCCCCCCCCCOC[C@H](COP(=O)([O-])OCC[N+](C)(C)C)OC(=O)NC |  | 5.26% [at 3.88 µM]
CC/C=C\C/C=C\C/C=C\CCCCCCCCCC(=O)O |  | 4.31% [at 3.88 µM]
COc1ccc(CC(N)C(=O)NC2C(O)[C@H](n3cnc4c(N(C)C)ncnc43)O[C@@H]2CO)cc1 (stereo partly drawn) | inactive | 
CCCCC(C)(C)[C@H](O)/C=C/[C@H]1[C@H](O)CC(=O)[C@@H]1C/C=C\CCCC(=O)O |  | 8.87% [at 3.88 µM]
COCCCCCCCCCCCC(=O)O |  | -27.3% [at 3.88 µM]
C=NCc1cc2c(OC[C@@H](O)CNC(C)(C)C)cccc2[nH]1 | inactive | 
CCCCC/C=C\C\C=C/C=C/C=C/[C@@H](SCC(NC(C)=O)C(=O)O)[C@@H](O)CCCC(=O)O (stereo partly drawn) |  | -5.72% [at 0.478 µM]

Source: PubChem BioAssay (NCATS)
